# From PubChem
# Compounds with a hit are over-represented: about 6.2% of the library has one in this group of screens.
# KB-3-1 cytotox: qHTS assay for MDR1-selective chemotherapeutics: Primary screen using the parental adenocarcinoma cell KB-3-1. KB-3-1 viability, CellTiter-Glo ATP luminescence, 72 h. Potency, µM (series often up to 46.1 µM), usual class: cytotoxic. 400,000 tested, 1.4% active. AID 1347075, 2019; note: % is set by controls: 0 for no effect and ±100 for the full control effect; nearly all actives have a fitted effect of over 60% in size
#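 Cells are dispensed, compounds pinned in, plates held at 37 °C for 72 h, then CellTiter-Glo is added and luminescence read after 10 minutes. Cell line: parental KB-3-1 in phenol-red-free DMEM, 10% FBS.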
# HT1080-NT tox: qHTS for induction of synthetic lethality in tumor cells producing 2HG: qHTS for the HT-1080-NT fibrosarcoma cell line. Potency, µM (doses to about 46.1 µM), inactives show top-dose activity, negative = less viability, usual class: cytotoxic. HT-1080-NT fibrosarcoma viability, CellTiter-Glo ATP luminescence, 48 h. AID 686970, 2013. 360,000 tested, 1.6% active;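 note: NT is the 2HG producing partner of a matched IDH1 knockdown line; 0% = DMSO-treated cells and -100% = media-only wells without cells; nearly all actives have a fitted effect of over 55% in size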
#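 HT-1080-NT; 750 cells/well; 5% FBS RPMI; 48 h compound, 37 degrees C; CellTiter-Glo luminescence; curve fitting and curve-class assignment.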
# ATXN viability: Viability Counterscreen for Primary qHTS for Inhibitors of ATXN expression; S2 cells (HEK-293 line with an ATXN2-luciferase reporter) viability, CellTiter-Fluor protease fluorescence, 24 h; Potency, µM (top dose mostly 56.7 µM), hits mostly cytotoxic; 400,000 tested, 0.49% active; AID 651635, 2014; note: nearly all actives have a fitted effect of over 40% in size
# ATXN2 expr inh: Primary qHTS for Inhibitors of ATXN expression | Potency, µM (highest dose often 57 µM), without a hit: at the highest dose activity change, negative = inhibition, hits mostly inhibitors | HEK-293 ATXN2-luciferase reporter, luminescence, 24 h | AID 1745845, 2022 | 360,000 tested, 0.72% active; note: % is set by controls: 0 for no effect and ±100 for the full control effect; nearly all actives have a fitted effect of over 55% in size
#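 qHTS (up to 57 uM final) was run with 24 h compound exposure of reporter cells at 37 °C. Each well was multiplexed: SteadyGlo luminescence measured ATXN2-luciferase expression after a fluorogenic Gly-Phe-AFC viability readout (25 uM final).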
# HT1080 IDH1KD tx: qHTS for induction of synthetic lethality in tumor cells producing 2HG: qHTS for the HT-1080-IDH1KD cell line; HT-1080 IDH1 knockdown viability, ATP luminescence, 48 h; Potency, µM (series often up to 46.1 µM), inactives show top-dose activity, negative = toxicity, most hits filed as cytotoxic; 360,000 tested, 2% active; AID 686971, 2013;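 note: 0% = DMSO wells and -100% = cell-free medium wells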
#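 Knockdown cells (IDH1KD HT-1080) received compounds 2 h after plating at 750 cells/well and were kept 48 h at 37 °C in 5% FBS RPMI. A CellTiter-Glo luminescence read gave % activity for curve fitting.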
# KB-V1 cytotox: qHTS assay for MDR1-selective chemotherapeutics: Primary screen using the drug-selected MDR subline cells KB-V1. KB-V1 MDR cells viability, CellTiter-Glo, 72 h. Potency, µM (doses to about 46.1 µM), hits mostly cytotoxic. 400,000 tested, 3.4% active. AID 1347076, 2019; note: % is set by controls: 0 for no effect and ±100 for the full control effect; nearly all actives have a fitted effect of over 60% in size
#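 Cytotoxicity toward P-gp-expressing KB-V1 cells was determined as loss of CellTiter-Glo luminescence after 72 h at 37 degrees C. Compounds were tested in quantitative HTS format across a concentration range, with curves fitted to normalized data.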
# Starred values were filed as active, the others as inactive; i = inactive; ? = inconclusive; · = no result shown; [ ] = remark or other dose. Calls come from the whole dose curve; as a rule, active = well fitted curve in the direction sought with a large enough effect; inconclusive = small, poorly fitted or top-dose-only effect, or another doubt; inactive = no such curve, though single readings can be large; an effect the other way counts as inactive or inconclusive. Potency is the fitted concentration of half-maximal effect.
SMILES,KB-3-1 cytotox,HT1080-NT tox,ATXN viability,ATXN2 expr inh,HT1080 IDH1KD tx,KB-V1 cytotox
COc1cc(C2=NOC(C(=O)NC3CCCCC3)C2)cc(OC)c1OC (centres undefined),i,-3.9%,i,0.2%,-6.1%,9.2µM*
Cc1nc2nncn2c(NCc2ccc(Cl)cc2)c1C,2.59µM*,·,?,?,·,i
CCc1ccccc1NNC(=O)c1sccc1Cl,·,5.8%,·,·,-14.5%,·
Fc1ccc(C2CC(c3cccs3)=NN2C(=S)Nc2ccccc2)cc1 (centres undefined),i,6.9%,i,-3.9%,-3.5%,20.6µM*
COc1ccc(CNC(=O)C2CC(c3cccc(OC)c3)=NO2)cc1 (centres undefined),i,3.5%,i,-3.4%,-1.4%,i
Cc1nc2ccn(Cc3cccnc3)c(=O)c2cc1C(=O)N1CCN(c2ccccc2)CC1,i,·,i,8.0%,·,i
CCCc1nnc(NC(=O)c2cccc(OC)c2)s1,i,5.2%,i,45.4%,20.4%,18.4µM*
COc1ccc(CC2(CO)CCN(Cc3ccc(OC(F)(F)F)cc3)CC2)cc1,?,?,?,?,-21.5%,i
Cc1ccc(Nc2nc(-c3sc(C)nc3C)cs2)cc1,2.31µM*,1.46µM*,·,·,1.84µM*,1.84µM*
COc1ccc(C(=O)c2cc([N+](=O)[O-])ccc2N2CCCC2)cc1,?,3.26µM*,?,-27.4%,3.26µM*,?
C[C@@H](c1ccccc1)N1C[C@@H](COCc2ccccc2)Oc2cc(N3CC[C@H](N(C)C)C3)ccc2S1(=O)=O,?,1.8%,i,-1.7%,11.8%,i
O=C(CN(CCc1c[nH]c2ccccc12)S(=O)(=O)c1ccccc1)N1CCCCCC1,i,·,·,·,·,i
O=C1c2ccccc2C(=O)c2[nH]c(=O)[nH]c21,5.17µM*,9.2µM*,·,?,6.51µM*,10.3µM*
Cc1cc(C)c(S(=O)(=O)Nc2cc(SCC(=O)O)c(O)c3ccccc23)cc1C,?,-18.9%,·,?,20.6µM*,?
CCc1ccc(NC(=O)CSc2nc3ccccc3c(=O)n2CCCC(=O)NCCCN2CCOCC2)cc1,i,?,i,-37.3%,18.4µM*,i
Cc1ccc(C)c(N2CCN(C(=O)c3ccc4c(Cl)c5c(nc4c3)CCCC5)CC2)c1,i,·,i,3.9%,·,i
CC(=O)C1=C(C)NC(SCC(=O)c2ccc(F)cc2)=C(C#N)C1c1ccco1 (centres undefined),i,?,i,21.9%,?,i
Cc1noc(C)c1CC(=O)N1CCOc2c(cc(-c3nc4ccccc4s3)cc2OC2CCOC2)C1 (centres undefined),·,·,i,·,·,·
CC(=O)Nc1ccccc1-c1nc(CNC(=O)c2ccc(C)cc2)c(C)o1,·,·,i,·,·,·
CCn1c(-c2ccccc2O)n[nH]c1=S,i,?,i,-6.1%,?,i
O=C(NCC1OCCc2ccccc21)c1ccc(NC(=O)c2cccc(Br)c2)cc1 (centres undefined),i,2.3%,?,-17.2%,3.0%,2.59µM*
CCOc1cc(C(=O)NCCc2sc(-c3ccc(F)cc3)nc2C)cc(OCC)c1OCC,i,·,?,-22.0%,·,i
COc1ccc(CN2CCCC(C(=O)N3CCc4ccccc4C3)C2)cc1OC (centres undefined),i,-0.2%,i,-20.4%,-1.1%,i
Cc1ccc2c(c1)C=CC(C#N)N2C(=O)c1ccccc1 (centres undefined),4.61µM*,1.64µM*,i,-36.1%[11.3 µM],1.46µM*,9.2µM*
CC(=O)Oc1ccc(C2=NN(c3ccccc3)C(c3ccccc3)C2)cc1 (centres undefined),?,16.4µM*,i,·,?,?
SMILES,KB-3-1 cytotox,HT1080-NT tox,ATXN viability,ATXN2 expr inh,HT1080 IDH1KD tx,KB-V1 cytotox
COc1cccc2cc(C(=O)Nc3ccc(CC(=O)O)cc3)c(=O)oc12,i,·,i,3.55µM*,·,i
O=C(NCCc1csc(-c2cccnc2)n1)c1ccc(F)c(F)c1,i,·,i,-17.6%,·,13µM*
Cc1ccc(-c2nnc(SCC(=O)Nc3ccccc3F)o2)cc1,5.17µM*,13µM*,i,-79.7%,20.6µM*,8.2µM*
NC1=N[C@@]2(c3cc(NC(=O)c4ccc(F)cn4)ccc3F)COC[C@@H]2CS1,·,·,·,31.7%,·,·
NC(CCc1ccccc1)c1csc(NC(=O)NCCc2ccccc2)n1 (centres undefined),?,16.4µM*,i,-26.7%,16.4µM*,?
Cc1ccc(S(=O)(=O)c2c(N)n(Cc3ccco3)c3nc4ccccc4nc23)cc1C,?,?,i,-7.2%,?,23.1µM*
COc1ccc2c(c1)sc1ncc(C(=O)NCc3ccccc3F)c(=O)n12,i,·,·,·,·,i
CCN(CC)c1ccc(N=Cc2ccc([N+](=O)[O-])o2)cc1,18.4µM*,18.4µM*,i,0.4%,?,i
